Consider 13 molecules from paper PMC5540273 (PLoS ONE, 2017).

Among the test systems are CDC2L2; CDK2; CDK3; CDK4-cyclinD1; CDK4-cyclinD3; CDK4; CDK5; CDK7; CDK8; CDK9; CDKL1; CDKL2; CDKL3; CDKL5; CIT; CLK1; CHEK1; CHEK2.
Holding throughout (conditions): concentration: 1 μM,replicates: in singlicate; n = 1
The next assay concerns T1, CDC2L5.
T1 construct: gene CDK13

Another assay has as its system T2, CDK11.
T2 construct: gene CDK19
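Also: KINOMEscan kinase panel screen.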

On to `CNC(=O)c1ccccc1Sc1ccc2c(/C=C/c3ccccn3)n[nH]c2c1`, for which the “%Inh” value was found to be 0% in the assay with CDC2L2; 0% with CDC2L5; 0% in the assay with CDK11; 1% in the assay on CDK2; 63% with CDK3; 0% in the assay with CDK4-cyclinD1. The “%Inh” value in the assay on CDK4-cyclinD3 worked out at 0%; with CDK4, 0%; in the assay with CDK5 it was 3%; with CDK7, 25%; in the assay on CDK8, 30%; with CDK9, 0%. In addition, the “%Inh” value in the assay with CDKL1 turned out to be 8%; in the assay with CDKL2 it was 28%; in the assay on CDKL3, 0%; with CDKL5 it was 0%; with CIT, 0%; in the assay on CLK1, 0%.

On to `O=C(NCCCN1CCOC1=O)c1cnc(NCc2cc(Cl)ccc2Cl)nc1NC1CCCC1`, for which the “%Inh” value in the assay on CDC2L2 is listed as 0%; in the assay on CDC2L5, 0%; in the assay with CDK11, 29%; in the assay on CDK2, 0%; in the assay with CDK3 it was 14%; in the assay with CDK4-cyclinD1 it was 4%. Besides, the “%Inh” value in the assay with CDK4-cyclinD3 is reported as 0%; in the assay on CDK4, 12%; in the assay with CDK5, 10%; in the assay on CDK7, 14%; in the assay on CDK8 it was 17%; in the assay on CDK9 it was 5%. Besides, the “%Inh” value in the assay on CDKL1 is on record as 25%; with CDKL2, 13%; in the assay with CDKL3 it was 29%; with CDKL5, 0%; with CHEK1, 9%; with CHEK2, 8%. Further, the “%Inh” value with CIT was 25%; in the assay with CLK1, 0%.

For `Cc1n[nH]c2ccc(-c3cc(OC[C@@H](N)Cc4ccccc4)cnc3-c3ccoc3)cc12.O=C(O)C(F)(F)F.O=C(O)C(F)(F)F` [GSK507358], the “%Inh” value with CDC2L2 stood at 0%; in the assay on CDC2L5, 0%; in the assay with CDK11 it was 6%; in the assay with CDK2, 0%; in the assay on CDK3, 0%; with CDK4-cyclinD1, 0%. The “%Inh” value is listed as 0% with CDK4-cyclinD3; 10% in the assay with CDK4; 0% in the assay on CDK5; 0% with CDK7; 26% in the assay on CDK8; 0% with CDK9. Also, the “%Inh” value with CDKL1 worked out at 6%; in the assay with CDKL2, 57%; in the assay with CDKL3 it was 0%; in the assay with CDKL5, 0%; in the assay on CHEK1 it was 0%; with CHEK2, 0%. Further, the “%Inh” value came to 100% with CIT and 38% with CLK1.

`Cl.Cl.NC[C@H](Cc1ccc(C(F)(F)F)cc1)NC(=O)c1cc(Br)c(-c2ccnc3[nH]ccc23)s1` [GSK1487252]: the “%Inh” value is listed as 0% in the assay on CDC2L2; 0% in the assay with CDC2L5; 14% with CDK11; 3% in the assay on CDK2; 0% in the assay on CDK3; 14% in the assay with CDK4-cyclinD1. In addition, the “%Inh” value in the assay on CDK4-cyclinD3 is recorded as 2%; with CDK4, 0%; in the assay with CDK5 it was 0%; in the assay on CDK7 it was 0%; in the assay on CDK8, 17%; with CDK9 it was 0%. Further, the “%Inh” value in the assay on CDKL1 is given as 6%; in the assay with CDKL2, 0%; in the assay on CDKL3, 0%; in the assay on CDKL5 it was 0%; in the assay on CHEK1, 14%; in the assay on CHEK2, 18%. Also, the entries for the “%Inh” value in the assay with CIT and in the assay with CLK1 were 72% and 62%, respectively.

As to `CN(C)CCOc1ccc(-c2cc(-c3c[nH]nc3-c3ccccn3)ccn2)cc1` [GW835314], the “%Inh” value in the assay with CDC2L2 is recorded as 9%; with CDC2L5 it was 0%; in the assay on CDK11, 13%; with CDK2 it was 1%; in the assay with CDK3, 16%; with CDK4-cyclinD1 it was 0%. The “%Inh” value in the assay with CDK4-cyclinD3 was determined as 17%; in the assay with CDK4, 45%; with CDK5, 0%; in the assay with CDK7, 16%; in the assay with CDK8, 2%; with CDK9, 0%. Further, the “%Inh” value in the assay with CDKL1 was 25%; with CDKL2, 0%; in the assay on CDKL3 it was 12%; with CDKL5 it was 1%; in the assay with CHEK1, 0%; in the assay with CHEK2 it was 4%. Moreover, the entries for the “%Inh” value in the assay with CIT and with CLK1 were 45% and 70%, respectively.

Consider `CC(C)N1C(=O)Cc2cc(Nc3ncc(C(F)(F)F)c(NCc4cccc(S(C)(=O)=O)c4)n3)ccc21`, for which the “%Inh” value in the assay with CDC2L2 was 3%; in the assay on CDC2L5, 7%; with CDK11, 0%; in the assay on CDK2, 0%; in the assay on CDK3 it was 5%; in the assay with CDK4-cyclinD1, 26%. The “%Inh” value worked out at 0% in the assay with CDK4-cyclinD3; 35% with CDK4; 9% in the assay with CDK5; 52% in the assay with CDK7; 0% in the assay with CDK8; 19% with CDK9. Besides, the “%Inh” value with CDKL1 came out at 0%; in the assay on CDKL2 it was 19%; in the assay with CDKL3, 0%; in the assay with CDKL5, 1%; in the assay with CHEK1, 0%; with CHEK2, 0%. Moreover, the figures for the “%Inh” value in the assay with CIT and with CLK1 were 21% and 51%, respectively.

As for `Cl.Oc1cc(-c2nc(-c3ccccc3)[nH]c2-c2ccncc2)ccc1Cl` [SB-386023], the “%Inh” value with CDC2L2 was 0%; in the assay on CDC2L5 it was 1%; with CDK11 it was 5%; with CDK2, 4%; in the assay on CDK3 it was 0%; with CDK4-cyclinD1, 2%. For the same molecule, the “%Inh” value in the assay with CDK4-cyclinD3 is given as 0%; with CDK4, 47%; in the assay with CDK5, 32%; in the assay with CDK7 it was 11%; in the assay with CDK8 it was 0%; in the assay with CDK9, 0%. Further, the “%Inh” value in the assay on CDKL1 is 0%; with CDKL2 it was 0%; in the assay on CDKL3, 22%; in the assay with CDKL5, 2%; in the assay on CHEK1 it was 0%; in the assay with CHEK2, 0%. In addition, the “%Inh” value with CIT was 76%; in the assay with CLK1, 18%.

`Cc1cc2cn[nH]c2cc1-c1cccc2c(N)c(C(N)=O)nnc12`: the “%Inh” value in the assay with CDC2L2 was determined as 32%; with CDC2L5 it was 0%; with CDK11, 1%; in the assay with CDK2, 24%; in the assay on CDK3, 43%; in the assay with CDK4-cyclinD1, 8%. The “%Inh” value in the assay on CDK4-cyclinD3 was 35%; with CDK4, 18%; in the assay with CDK5, 88%; with CDK7 it was 0%; in the assay with CDK8, 10%; in the assay on CDK9, 5%. Also, the “%Inh” value with CDKL1 stood at 29%; in the assay with CDKL2, 28%; in the assay with CDKL3, 0%; with CDKL5, 6%; in the assay on CHEK1 it was 0%; with CHEK2 it was 90.9%. Moreover, the “%Inh” value was 0% with CIT and 22% in the assay with CLK1.

Regarding `CCN(CC)CCOc1ccc(Nc2ncc3cc(-c4c(Cl)cccc4Cl)c(=O)n(C)c3n2)cc1` [SB-601273], the “%Inh” value with CDC2L2 was found to be 43%; in the assay on CDC2L5 it was 41%; in the assay on CDK11, 90.1%; with CDK2, 7%; in the assay with CDK3, 9%; in the assay with CDK4-cyclinD1, 80%. Further, the “%Inh” value is 48% with CDK4-cyclinD3; 89% with CDK4; 0% in the assay on CDK5; 34% in the assay on CDK7; 99% in the assay on CDK8; 20% in the assay on CDK9. Moreover, the “%Inh” value with CDKL1 is reported as 12%; in the assay on CDKL2, 100%; in the assay with CDKL3, 6%; in the assay on CDKL5, 0%; in the assay with CHEK1 it was 52%; in the assay with CHEK2, 68%. Besides, the “%Inh” value with CIT stood at 74%; in the assay on CLK1 it was 0%.

Consider `COc1ccc(C[C@@H](CN)NC(=O)c2cc(Br)c(-c3ccnc4[nH]ccc34)s2)cc1.Cl.Cl` [GSK1389063], for which the “%Inh” value in the assay with CDC2L2 amounted to 0%; in the assay with CDC2L5 it was 0%; in the assay on CDK11, 39%; with CDK2, 6%; in the assay on CDK3, 5%; in the assay with CDK4-cyclinD1 it was 0%. Moreover, the “%Inh” value in the assay on CDK4-cyclinD3 is listed as 28%; in the assay on CDK4, 0%; with CDK5 it was 0%; in the assay with CDK7, 72%; in the assay with CDK8, 27%; in the assay with CDK9, 37%. Also, the “%Inh” value is 80% in the assay on CDKL1; 40% in the assay on CDKL2; 62% with CDKL3; 95.5% in the assay on CDKL5; 89% in the assay on CHEK1; 63% in the assay with CHEK2. The “%Inh” value worked out at 93.5% in the assay with CIT and 91.7% in the assay with CLK1.

On to `Cl.Cl.NC[C@H](CC1CCCCC1)NC(=O)c1cc(Br)c(-c2ccnc3[nH]ccc23)s1` [GSK1581427], for which the “%Inh” value in the assay on CDC2L2 worked out at 0%; in the assay on CDC2L5, 0%; in the assay on CDK11, 12%; with CDK2 it was 0%; in the assay with CDK3, 0%; in the assay with CDK4-cyclinD1 it was 0%. In addition, the “%Inh” value in the assay on CDK4-cyclinD3 was 6%; with CDK4, 0%; with CDK5, 0%; in the assay with CDK7, 45%; in the assay on CDK8, 0%; with CDK9 it was 5%. For the same molecule, the “%Inh” value is given as 12% in the assay on CDKL1; 18% in the assay with CDKL2; 0% in the assay on CDKL3; 0% in the assay on CDKL5; 60% in the assay on CHEK1; 0% in the assay with CHEK2. Besides, the “%Inh” value in the assay on CIT is 99.6%; in the assay on CLK1, 77%.

Take `C=CC(=O)Nc1cc2c(Nc3ccc(F)c(Cl)c3)ncnc2cc1OCCCN1CCOCC1` [GW781483]: the “%Inh” value with CDC2L2 is 0%; with CDC2L5, 19%; in the assay on CDK11, 15%; with CDK2, 0%; with CDK3, 0%; in the assay with CDK4-cyclinD1 it was 27%. The “%Inh” value with CDK4-cyclinD3 was 11%; in the assay with CDK4 it was 23%; in the assay on CDK5 it was 0%; in the assay with CDK7, 17%; in the assay with CDK8, 33%; in the assay with CDK9, 0%. Further, the “%Inh” value in the assay with CDKL1 amounted to 17%; with CDKL2 it was 0%; with CDKL3 it was 11%; in the assay with CDKL5, 1%; in the assay on CHEK1 it was 0%; with CHEK2, 47%. Also, the “%Inh” value was determined as 31% in the assay with CIT and 99.7% with CLK1.

Consider `C[C@H]1Oc2cc(cnc2N)-c2c(nn(C)c2C#N)CN(C)C(=O)c2ccc(F)cc21`, for which the “%Inh” value in the assay on CDC2L2 came to 18%; in the assay with CDC2L5, 0%; in the assay on CDK11, 12%; with CDK2, 21%; with CDK3, 6%; in the assay with CDK4-cyclinD1 it was 0%. The “%Inh” value is 0% in the assay with CDK4-cyclinD3; 0% in the assay on CDK4; 11% in the assay with CDK5; 0% with CDK7; 0% with CDK8; 1% in the assay on CDK9. Besides, the “%Inh” value in the assay with CDKL1 was determined as 34%; in the assay on CDKL2, 0%; with CDKL3 it was 5%; in the assay on CDKL5, 0%; in the assay with CHEK1 it was 16%; with CHEK2, 24%. For the same molecule, the “%Inh” value is recorded as 0% in the assay with CIT and 17% with CLK1.
